Test results published in PubChem BioAssay (Tox21).
Several values for one entry are separate records, joined by “and”; a condition that tells them apart may be missing. Identical values can stand only once. Results filed as inconclusive are left out. Where a structure was tested more than once in an assay, its records may differ in their call. Activity calls are given as the source filed them. Unless noted, calls come from the whole dose curve; as a rule, active = well fitted curve in the direction sought with a large enough effect in the repeat runs; inconclusive = weak or mixed curves; inactive = no such curve, though single readings can be large; an effect the other way counts as inactive or inconclusive.

Key:
[1] = qHTS assay to identify small molecule agonists of the RXR signaling pathway - cell viability counter screen (AID 1159529); note: nearly all actives have a fitted effect of over 50% in size; note: potency is the fitted concentration of half-maximal effect
Method in brief: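 Steps: seed RXR-alpha-UAS-bla HEK 293T cells in assay medium containing 2% charcoal-stripped FBS; incubate 5 hr; add compounds in DMSO; incubate 16 hr at 37 C; after the bla read, add CellTiter-Glo and read luminescence at 30 min.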

[2] = qHTS assay to identify small molecule antagonists of the retinoid acid receptor (RAR) signaling pathway - cell viability counter screen (AID 1159551); note: nearly all actives have a fitted effect of over 35% in size
Method in brief: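 Luminescent ATP quantitation (CellTiter-Glo) gave cell viability in C3RL4 cells exposed to test chemicals for 6 h at 37 C alongside 1 uM final retinol.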

[3] = qHTS assay to identify small molecule antagonists of the retinoic acid receptor (RAR) signaling pathway (AID 1159552; note: nearly all actives have a fitted effect of over 50% in size)
Method in brief: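 Retinol at 1 uM final stimulated RARE-luciferase expression in C3RL4 cells exposed to test compounds for 6 hr at 37 C. Reduced luminescence, read 30 min after detection reagent, indicated pathway antagonism.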

[4] = qHTS assay to identify small molecule antagonists of the estrogen related receptor (ERR) signaling pathway from Tox21 library - cell viability counter screen (AID 1224834); note: nearly all actives have a fitted effect of over 30% in size; note: potency is the fitted concentration of half-maximal effect
Method in brief: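 Fluorescence from CellTiter-Fluor gives the viability read-out, taken 30 min after reagent addition. Before that, ERR cells seeded 6 h earlier were incubated with compounds for 17.5 h at 37 C.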

[5] = target: Luciferin 4-monooxygenase (Photinus pyralis) (UniProt P08659); experiment: qHTS assay to identify small molecule inhibitors of firefly luciferase (AID 1224835); note: nearly all actives have a fitted effect of over 25% in size
Sequence of Luciferin 4-monooxygenase (Photinus pyralis) (P08659 whole entry, looked up): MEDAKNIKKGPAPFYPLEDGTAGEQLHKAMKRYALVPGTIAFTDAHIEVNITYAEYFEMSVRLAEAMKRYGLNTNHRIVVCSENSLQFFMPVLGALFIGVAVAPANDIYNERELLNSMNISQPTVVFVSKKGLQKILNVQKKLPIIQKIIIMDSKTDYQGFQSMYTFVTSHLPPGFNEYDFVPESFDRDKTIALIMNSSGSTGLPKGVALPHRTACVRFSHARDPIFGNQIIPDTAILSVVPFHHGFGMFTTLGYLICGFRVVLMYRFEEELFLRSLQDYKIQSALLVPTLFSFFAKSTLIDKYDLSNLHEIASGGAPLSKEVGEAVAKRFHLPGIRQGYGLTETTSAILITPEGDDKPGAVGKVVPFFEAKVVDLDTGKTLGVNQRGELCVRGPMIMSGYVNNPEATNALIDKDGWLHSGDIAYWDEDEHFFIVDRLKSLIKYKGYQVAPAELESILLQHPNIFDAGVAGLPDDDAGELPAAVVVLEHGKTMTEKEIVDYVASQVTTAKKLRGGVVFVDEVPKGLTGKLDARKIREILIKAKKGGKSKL
Method in brief: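 Quantitative HTS format; KM concentrations of both substrates. Purified P. pyralis FLuc activity quantified from luminescence images.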

[6] = qHTS assay to identify small molecule agonists of the constitutive androstane receptor (CAR) signaling pathway - cell viability counter screen (AID 1224836); note: nearly all actives have a fitted effect of over 45% in size; note: potency is the fitted concentration of half-maximal effect
Method in brief: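 Cells were seeded and incubated 4 hrs. Compounds were added across 15 concentrations together with PK11195 at 0.75 uM final. Plates were incubated 23 hrs at 37 C. CellTiter-Fluor was added and fluorescence measured.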

[7] = qHTS assay to identify small molecule antagonists of the constitutive androstane receptor (CAR) signaling pathway - cell viability counter screen (AID 1224837); note: nearly all actives have a fitted effect of over 45% in size; note: potency is the fitted concentration of half-maximal effect
Method in brief: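 HepG2-CYP2B6-hCAR cells, 2500/well, 4 hr pre-incubation; compound titration, 15 conc.; CITCO 50 nM final; 23 hr, 37 C/5% CO2; CellTiter-Fluor, fluorescence intensity.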

[8] = target: Nuclear receptor subfamily 1 group I member 3 (Homo sapiens) (UniProt Q14994); experiment: qHTS assay to identify small molecule antagonists of the constitutive androstane receptor (CAR) signaling pathway (AID 1224838);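 note: HepG2 cells stably expressing hCAR with CYP2B6 luciferase reporter stimulated by CITCO; nearly all actives have a fitted effect of over 40% in size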; note: potency is the fitted concentration of half-maximal effect
Sequence of Nuclear receptor subfamily 1 group I member 3 (Homo sapiens) (Q14994 whole entry, looked up): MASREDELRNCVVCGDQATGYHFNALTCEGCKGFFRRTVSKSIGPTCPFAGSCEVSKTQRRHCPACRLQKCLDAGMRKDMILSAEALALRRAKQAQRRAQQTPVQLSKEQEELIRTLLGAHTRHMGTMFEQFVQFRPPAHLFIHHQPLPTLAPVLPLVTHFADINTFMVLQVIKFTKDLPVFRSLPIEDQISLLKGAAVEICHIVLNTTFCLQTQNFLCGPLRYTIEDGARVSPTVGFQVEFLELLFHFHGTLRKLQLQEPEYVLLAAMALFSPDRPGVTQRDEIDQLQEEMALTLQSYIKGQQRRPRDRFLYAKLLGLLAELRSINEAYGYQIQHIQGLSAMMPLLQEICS
Method in brief: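 HepG2-CYP2B6-hCAR cells; 4 h pre-incubation; cpd (15 conc) + CITCO 50 nM final; 24 h, 37 C/5% CO2; ONE-Glo, luminescence.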

[9] = target: Nuclear receptor subfamily 1 group I member 3 (Homo sapiens) (UniProt Q14994); experiment: qHTS assay to identify small molecule agonists of the constitutive androstane receptor (CAR) signaling pathway (AID 1224839); note: nearly all actives have a fitted effect of over 15% in size; note: potency is the fitted concentration of half-maximal effect;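 for activation: HepG2 cells stably carrying human CAR and a CYP2B6 luciferase reporter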
Method in brief: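 Cells were plated and incubated 4 hrs, then dosed with compounds at 15 concentrations. PK11195 was added to 0.75 uM final. After 24 hrs at 37 C, luciferase luminescence was measured.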

[10] = qHTS assay to identify small molecule antagonists of the estrogen related receptor signaling pathway with the pleiotropic PPARgamma coactivator (PGC) from Tox21 10K library - cell viability counter screen (AID 1224840; active = well fitted cell-killing curve with a large enough effect in the repeat runs, not every such curve was filed as active; note: nearly all actives have a fitted effect of over 40% in size; note: potency is the fitted concentration of half-maximal effect)
Method in brief: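 PGC/ERR cells, 2,000/well; 6 h pre-incubation 37 C/5% CO2; cpd in DMSO via pin tool; 17.5 h 37 C; CellTiter-Fluor, 30 min; fluorescence.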

[11] = target: Thyrotropin receptor (Homo sapiens) (UniProt P16473); experiment: qHTS assay to identify small molecule agonists of the thyroid stimulating hormone receptor (TSHR) signaling pathway (AID 1224843; calls by dose curve; note: nearly all actives have a fitted effect of over 45% in size; note: potency is the fitted concentration of half-maximal effect)
Sequence of Thyrotropin receptor (Homo sapiens) (P16473 whole entry, looked up): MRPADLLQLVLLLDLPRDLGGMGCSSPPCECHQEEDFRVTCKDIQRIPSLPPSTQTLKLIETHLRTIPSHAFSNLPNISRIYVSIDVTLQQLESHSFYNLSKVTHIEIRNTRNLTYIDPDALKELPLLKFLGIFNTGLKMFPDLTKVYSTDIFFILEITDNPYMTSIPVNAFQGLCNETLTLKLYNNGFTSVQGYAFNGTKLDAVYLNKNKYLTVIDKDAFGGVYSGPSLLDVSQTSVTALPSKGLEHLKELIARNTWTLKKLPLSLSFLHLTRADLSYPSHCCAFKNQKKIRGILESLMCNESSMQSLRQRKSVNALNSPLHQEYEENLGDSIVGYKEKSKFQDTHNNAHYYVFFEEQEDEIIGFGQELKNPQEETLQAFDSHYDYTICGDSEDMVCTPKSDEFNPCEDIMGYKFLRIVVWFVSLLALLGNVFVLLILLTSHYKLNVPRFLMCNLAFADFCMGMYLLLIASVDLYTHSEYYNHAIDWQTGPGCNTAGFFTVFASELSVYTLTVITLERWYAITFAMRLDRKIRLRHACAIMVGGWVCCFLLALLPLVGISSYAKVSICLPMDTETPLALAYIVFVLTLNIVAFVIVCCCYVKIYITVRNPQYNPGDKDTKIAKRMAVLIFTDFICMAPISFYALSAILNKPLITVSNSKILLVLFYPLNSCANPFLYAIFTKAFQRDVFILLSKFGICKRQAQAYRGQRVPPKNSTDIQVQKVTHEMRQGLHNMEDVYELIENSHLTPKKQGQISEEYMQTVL
Method in brief: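 Cell line HEK293 with TSHR; density 800/well. Exposure 30 min RT. Readout HTRF cAMP (cAMP-d2/anti-cAMP-cryptate), 1 h RT before reading.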

[12] = qHTS assay to identify small molecule agonists of the retinoic acid receptor (RAR) signaling pathway (AID 1159553); settings: C3RL4 RARE luciferase reporter, agonist, 6 h; activation: at 73.3 µM (top of the series) unless noted
Method in brief: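 Luminescence from a RARE-driven luciferase reporter in C3RL4 cells served as the read-out, measured after 30 min with detection reagent at room temperature. Compounds in DMSO were applied for 6 hr at 37 C following overnight seeding.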

[13] = qHTS assay to identify small molecule antagonists of the estrogen related receptor (ERR) signaling pathway - cell viability counter screen (AID 1224818);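 note: viability measured after 17.5 h of compound exposure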
Method in brief: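 Multiplexed counter screen to separate cytotoxic compounds from true ERR modulators. ERR cells received DMSO-dissolved compounds after a 6 h pre-incubation, were exposed 17.5 h at 37 C, then assayed with CellTiter-Fluor fluorescence.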

[14] = qHTS assay to identify small molecule antagonists of the estrogen related receptor signaling pathway with the pleiotropic PPARgamma coactivator (PGC) cell viability counter screen (AID 1224822)
Method in brief: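 Cells: PGC/ERR, 2,000/well, 1536-well format. Pre-incubation 6 h, 37 C/5% CO2. Compound exposure 17.5 h, 37 C. Detection: CellTiter-Fluor, 30 min, fluorescence.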

[15] = qHTS assay to identify small molecule antagonists of the estrogen related receptor signaling pathway with the pleiotropic PPARgamma coactivator (PGC) from Tox21 10K library (AID 1224841; call rule not given here; note: actives are mostly falling curves and most rising ones were filed inactive; nearly all actives have a fitted effect of over 50% in size; note: potency is the fitted concentration of half-maximal effect)
Method in brief: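 PGC/ERR cell line, 2,000 cells/well; 6 h pre-incubation 37 C/5% CO2; compounds (DMSO) pinned in; 18 h, 37 C; One-Glo, 30 min RT; luminescence.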

[16] = qHTS assay to identify small molecule agonists of the estrogen related receptor signaling pathway with the pleiotropic PPARgamma coactivator (PGC) from Tox21 10K library (AID 1224842); note: nearly all actives have a fitted effect of over 15% in size
Method in brief: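 PGC/ERR reporter cells (NTP line) were seeded 2,000 per well, rested 6 h at 37 C/5% CO2, then pin-dosed with compounds in DMSO for 18 h at 37 C; luciferase read by One-Glo luminescence after 30 min at room temperature.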

[17] = qHTS assay to identify small molecule agonists of the estrogen related receptor (ERR) signaling pathway (AID 1224820)
Method in brief: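 Cells: ERR line from NTP, 2,000/well. Pre-incubation 6 h, 37 C/5% CO2. Compound (DMSO) pin transfer, 18 h 37 C. One-Glo, 30 min RT, luminescence.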

[18] = tested on: estrogen-related receptor alpha (ERRalpha) with PGC-1alpha coactivator, human; experiment: qHTS assay to identify small molecule antagonists of the estrogen related receptor signaling pathway with the pleiotropic PPARgamma coactivator (PGC) (AID 1224821; calls by dose curve;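 note: lower luminescence signal means antagonism of PGC/ERR signalling; nearly all actives have a fitted effect of over 50% in size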)
Method in brief: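 Luminescent read-out (One-Glo, 30 min at room temperature) following 18 h treatment of PGC/ERR cells at 37 C with compounds delivered in DMSO. Cells had settled 6 h at 37 C/5% CO2 before dosing.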

[19] = qHTS assay to identify small molecule agonists of the estrogen related receptor signaling pathway with the pleiotropic PPARgamma coactivator (PGC) (AID 1224823)
Method in brief: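 Steps: plate PGC/ERR cells at 2,000 cells/well; incubate 6 h, 37 C/5% CO2; pin-transfer compounds (DMSO); incubate 18 h, 37 C; add One-Glo; 30 min RT; read luminescence.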

Measured: Potency

OC[C@H]1O[C@@H]2O[C@H]3[C@H](O)[C@@H](O)[C@@H](O[C@H]4[C@H](O)[C@@H](O)[C@@H](O[C@H]5[C@H](O)[C@@H](O)[C@@H](O[C@H]6[C@H](O)[C@@H](O)[C@@H](O[C@H]7[C@H](O)[C@@H](O)[C@@H](O[C@H]1[C@H](O)[C@H]2O)O[C@@H]7CO)O[C@@H]6CO)O[C@@H]5CO)O[C@@H]4CO)O[C@@H]3CO
not listed: [12] | [13] | [14] | [15] | [16] | [17] | [18] | [19]
inactive: all other assays above

CC(C)[N+](C)(CCOC(=O)C1c2ccccc2Oc2ccccc21)C(C)C
not listed: [3] | [8] | [9] | [15] | [16] | [17] | [18] | [19]
inactive: all other assays above

[Na+]
inactive: [1] | [2] | [4] | [5] | [6] | [7] | [9] | [10]

c1ccc2ncccc2c1
inactive: [1] | [2] | [4] | [5] | [6] | [7] | [9] | [10] | [11]

COC(=O)c1ccc(C)cc1
inactive: [1] | [2] | [4] | [5] | [6] | [7] | [8] | [9] | [10] | [11]

CC1(C)C(C=C(Cl)Cl)C1C(=O)OCc1cccc(Oc2ccccc2)c1 (stereo unspecified)
active: [9] 6.81 µM and 6.11 µM
inactive: [1] | [2] | [4] | [5] | [6] | [7] | [8] | [10]

CN(C)C
inactive: [1] | [2] | [4] | [5] | [6] | [7] | [8] | [9] | [10]

CCCCCC=O
not listed: [3] | [8] | [12] | [13] | [14] | [17] | [18] | [19]
inactive: all other assays above

Cc1ccc(C(C)(C)C)c(O)c1
active: [8] 59.1 µM
47.4 µM (active) and inactive: [1]
inactive: [4] | [5] | [6] | [7] | [9] | [10] | [15] | [16]

CCC(=O)O[C@H]1[C@H](O[C@@H]2[C@@H](C)[C@H](O[C@H]3C[C@@](C)(OC)[C@@H](O)[C@H](C)O3)[C@@H](C)C(=O)O[C@H](CC)[C@@](C)(O)[C@H](O)[C@@H](C)C(=O)[C@H](C)C[C@@]2(C)O)O[C@H](C)C[C@@H]1N(C)C
inactive: [1] | [2] | [4] | [5] | [6] | [7] | [10]

COc1cc([C@H]2Oc3cc([C@H]4Oc5cc(O)cc(O)c5C(=O)[C@@H]4O)ccc3O[C@@H]2CO)ccc1O
48.4 µM (active) and inactive: [4]
inactive: [1] | [2] | [5] | [6] | [7] | [15] | [16]
54.3 µM (active) and inactive: [10]

Nc1ccc(O)c(N)c1
inactive: [1] | [3] | [12] | [6] | [7] | [8] | [9] | [10] | [16]
active: [11] 54.1 µM
304 nM (active) and inactive: [15]

CC/C=C\C/C=C\C/C=C\CCCCCCCC(=O)O
not listed: [1] | [13] | [14] | [15] | [16] | [17] | [18] | [19]
inactive: all other assays above

CC(=O)[C@H]1CC[C@H]2[C@@H]3CC=C4C[C@@H](O)CC[C@]4(C)[C@H]3CC[C@]12C
inactive: [2] | [4] | [5] | [6] | [7] | [9] | [10] | [15] | [16] | [11]

CN(C)CCCN1c2ccccc2Sc2ccc(Cl)cc21
inactive: [2] | [17] | [18] | [19] | [9] | [15] | [16] | [11]
active: [1] 43.6 µM | [4] 54.5 µM and 26.6 µM | [6] 48.6 µM | [7] 54.5 µM | [10] 48.6 µM and 26.6 µM

C=C[C@H]1CN2CC[C@H]1C[C@@H]2[C@@H](O)c1ccnc2ccc(OC)cc12
inactive: [1] | [2] | [4] | [6] | [7] | [8] | [10]

O=C1CCc2ccccc2O1
inactive: [1] | [2] | [4] | [5] | [6] | [7] | [10] | [15] | [16] | [11]

CC(=O)Oc1ccc(C(c2ccc(OC(C)=O)cc2)c2ccccn2)cc1
inactive: [1] | [2] | [4] | [5] | [6] | [7] | [10] | [11]

CC(C)(Oc1ccc(Cl)cc1)C(=O)O
inactive: [1] | [2] | [4] | [5] | [6] | [7] | [8] | [9] | [10] | [11]

COC(=O)C(C)Oc1ccc(Oc2ncc(C(F)(F)F)cc2Cl)cc1 (stereo unspecified)
active: [15] 78 µM
not listed: [3] | [12] | [13] | [14] | [17] | [18] | [19]
inactive: all other assays above
